The structures appear in SMILES notation. The source made the active and inactive calls. How the calls were made is not given here.

The experiment can be described thus: antiviral protection of cells from WNV – synthesized analogs, SAR follow-up (AID 2238). Particulars: West Nile virus CPE inhibition in cells; max CPE inhibition: measured here: maximum CPE inhibition observed, at 40 µM, stronger effect = higher value unless noted; series mostly up to 40 µM; CPE inhibition: at the top concentration.
As to `O=C(Nc1nc(-c2ccc(Cl)cc2)cs1)c1ccccc1Cl`, the “CPE inhibition” value is 0.16% (inactive) and the max CPE inhibition was found to be 0.4%. Turning to `O=C(CSc1nc2ccccc2c(=O)n1-c1ccc(F)cc1F)Nc1ccc2c(c1)CCC2`, the max CPE inhibition was 64.8% [measured here: maximum CPE inhibition observed, at 80 µM, stronger effect = higher value]. Same read-out and setting: in the case of `Cc1cccc2c1-c1sc(C(=O)NCCCN3CCC(C)CC3)cc1CO2` it was 30.6% [measured here: maximum CPE inhibition observed, at 10 µM, stronger effect = higher value]. As to `Nc1ccc2nc3n(c(=O)c2c1)CCC3`, the max CPE inhibition is 1.56% and the “CPE inhibition” value is 1.56% (inactive).

`O=c1c2c(F)cccc2nc2n1CCC2`: the max CPE inhibition came to 1.51% and the “CPE inhibition” value was 0.9% (inactive). The molecule `CCOC(=O)C1(Cc2ccccc2C(F)(F)F)CCN(C2CCN(C(C)C)CC2)CC1` had a max CPE inhibition of 59.8%. The same measure, in the same setting: in the case of `CC1CCCN(CCCNC(=O)c2cc3c(s2)-c2ccccc2OC3)C1` (configuration not stated) it was 71.4% [measured here: maximum CPE inhibition observed, at 10 µM, stronger effect = higher value]. `O=C(CSc1nc2ccccc2c(=O)n1-c1ccc(Cl)c(Cl)c1)Nc1ccc2c(c1)CCC2`: the max CPE inhibition was 63.1%. On to `O=C(Nc1nc(-c2ccc(Cl)cc2)cs1)c1cccc(Cl)c1`, for which the “CPE inhibition” value was 0.85% (inactive) and the max CPE inhibition came out at 0.85%.

As for `O=C(CSc1nc2ccccc2c(=O)n1-c1ccc(F)c(Cl)c1)Nc1ccc2c(c1)CCC2`, the max CPE inhibition was 65.7% [measured here: maximum CPE inhibition observed, at 20 µM, stronger effect = higher value].

In turn, `Brc1ccc2c(c1)CN1CCCC1=N2` yielded a max CPE inhibition of 54.9%.

For `O=C(CSc1nc2ccccc2c(=O)n1-c1ccccc1)Nc1ccc2c(c1)CCC2`, the max CPE inhibition is 72%. Consider `COc1cccc(NC(=O)CSc2nc3ccccc3c(=O)n2-c2ccc(F)cc2)c1`, for which the “CPE inhibition” value is 1.01% (inactive) and the max CPE inhibition amounted to 1.33%. On to `COc1ccc(-c2csc(N(CCCN(C)C)C(=O)c3ccccc3Cl)n2)cc1`, for which the max CPE inhibition worked out at 69.5%. Same read-out and setting: the same measure for `O=C(CSc1nc2ccccc2c(=O)n1-c1ccc(Cl)cc1)Nc1ccc2c(c1)CCC2`: 45.5% [measured here: maximum CPE inhibition observed, at 20 µM, stronger effect = higher value]. The same measure, in the same setting: the same measure for `CC1CCCC(C)N1CCCNC(=O)c1cc2c(s1)-c1ccccc1OC2` (configuration not stated): 77% [measured here: maximum CPE inhibition observed, at 10 µM, stronger effect = higher value].

Consider `CCN(CC)CCCNC(=S)N1CCN(c2nc(-c3ccccc3)cs2)CC1`, for which the max CPE inhibition was 76% [measured here: maximum CPE inhibition observed, at 20 µM, stronger effect = higher value]. In the case of `CC1CC(C)CN(CCCNC(=O)c2cc3c(s2)-c2ccccc2OC3)C1` (configuration not stated), the max CPE inhibition is 41.1% [measured here: maximum CPE inhibition observed, at 20 µM, stronger effect = higher value]. Regarding `O=C(CSc1nc2ccccc2c(=O)n1-c1ccc(F)cc1)Nc1cccc2ccccc12`, the max CPE inhibition stood at 2.57% and the “CPE inhibition” value is 2.57% (inactive). In the case of `CC1CCN(CCCNC(=O)c2cc3c(s2)-c2ccccc2OC3)CC1`, the max CPE inhibition is 73.1% [measured here: maximum CPE inhibition observed, at 20 µM, stronger effect = higher value]. Still for that read-out and setting: the same measure for `O=C(CSc1nc2ccccc2c(=O)n1-c1ccc(F)cc1)Nc1ccc2c(c1)CCC2`: 65.2%; for `CN(C)CCCN1c2ccc([N+](=O)[O-])cc2CCc2cc([N+](=O)[O-])ccc21`: 80.3% [measured here: maximum CPE inhibition observed, at 20 µM, stronger effect = higher value]. Consider `CCCCN(C(=O)c1ccccc1Cl)c1nc(-c2ccc(OC)cc2)cs1`, for which the “CPE inhibition” value is 1.9% (inactive) and the max CPE inhibition was 1.9%. The corresponding values for `Cc1cccc2c(=O)n3c(nc12)CCC3` are 1.97% (inactive) and 1.97%.
